Among the data in PubChem BioAssay AID2665 (Vanderbilt High Throughput Screening Facility, 2010) are % ACh max response values, retold here.

SMILES strings stand for the structures. Unmarked numbers belong to inactive results. Activity calls are given as the source filed them. The rule behind the calls is not given here.

For this test, the target named is Muscarinic acetylcholine receptor M5 (Homo sapiens) (UniProt P08912). Put plainly: potentiation of ACh response at hM5 and rM1 – CHO cells, calcium, ACh EC10, single 30 µM, SAR follow-up (AID 2665).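 Note: 100% = response to a maximal acetylcholine concentration.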 The following applies: CHO hM5 calcium flux, ACh EC10 potentiation; at 30 µM; hits give high values.
Sequence of Muscarinic acetylcholine receptor M5 (Homo sapiens) (P08912 whole entry, looked up): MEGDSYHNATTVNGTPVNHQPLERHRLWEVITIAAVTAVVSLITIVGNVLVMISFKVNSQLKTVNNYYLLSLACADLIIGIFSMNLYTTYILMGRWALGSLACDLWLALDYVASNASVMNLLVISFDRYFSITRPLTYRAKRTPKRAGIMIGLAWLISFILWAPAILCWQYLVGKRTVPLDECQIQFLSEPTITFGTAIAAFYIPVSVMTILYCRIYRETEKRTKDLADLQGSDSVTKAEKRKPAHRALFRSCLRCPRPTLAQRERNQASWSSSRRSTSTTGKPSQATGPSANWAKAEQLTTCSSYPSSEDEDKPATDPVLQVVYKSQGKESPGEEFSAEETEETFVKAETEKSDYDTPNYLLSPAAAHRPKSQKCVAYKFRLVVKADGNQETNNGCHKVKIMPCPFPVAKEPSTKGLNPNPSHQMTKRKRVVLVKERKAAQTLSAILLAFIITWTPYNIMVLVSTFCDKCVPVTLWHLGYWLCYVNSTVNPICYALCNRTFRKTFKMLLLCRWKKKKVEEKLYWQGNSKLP
Turning to `O=C1C(=O)N(Cc2c(F)cccc2F)c2ccc(OC(F)(F)F)cc21`, the % ACh max response is 29.8%.
To `COc1ccc(CN2C(=O)C(=O)c3cc(F)ccc32)cc1` belongs 38.3% (active).
On to `O=C1C(=O)N(Cc2ccccc2C(F)(F)F)c2ccccc21`, for which the % ACh max response is 40.2% (active).
For `O=C1C(=O)N(Cc2ccc(OC(F)(F)F)cc2)c2ccc(Cl)cc21`, the % ACh max response was 47.1% (active).
For the compound `O=C1C(=O)N(Cc2ccc(F)cc2F)c2c(F)cccc21`, the % ACh max response is 68.9% (active).
To `Cc1ccccc1CN1C(=O)C(=O)c2cccc(F)c21` belongs 27.5%.
In the case of `O=C1C(=O)N(Cc2ccc(OC(F)(F)F)cc2)c2c(Cl)cccc21`, the % ACh max response was 72.3% (active).
To `O=C1C(=O)N(Cc2ccccc2C(F)(F)F)c2c(F)cccc21` belongs 30.9% (active); to `COc1cccc(CN2C(=O)C(=O)c3c(Cl)ccc(Cl)c32)c1`, 35.1%.
Turning to `COc1cccc(CN2C(=O)C(=O)c3cc(C)ccc32)c1`, the % ACh max response is 29.6%.
For `COc1cccc(CN2C(=O)C(=O)c3cccc(Cl)c32)c1`, the % ACh max response was 38.7% (active).
For the compound `Cc1cccc2c1N(Cc1ccc(F)cc1F)C(=O)C2=O`, the % ACh max response is 33.8%.
To `O=C1C(=O)N(Cc2ccc(OC(F)(F)F)cc2)c2c(Cl)ccc(Cl)c21` belongs 23.2%; to `O=C1C(=O)N(Cc2ccc(F)cc2F)c2ccc(F)cc21`, 60.3% (active); to `O=C1C(=O)N(Cc2ccc(Br)cc2F)c2ccc(OC(F)(F)F)cc21`, 36.4%.
On to `Cc1ccc2c(c1)C(=O)C(=O)N2Cc1ccccc1C`, for which the % ACh max response was 29.9%.
Turning to `O=C1C(=O)N(Cc2ccccc2F)c2ccc(Cl)cc21`, the % ACh max response was 36.3%.
To `O=C1C(=O)N(Cc2ccccc2F)c2ccc(F)cc21` belongs 46.2% (active).
To `Cc1ccccc1CN1C(=O)C(=O)c2cc(Cl)ccc21` belongs 47.3% (active); to `COc1ccc(CN2C(=O)C(=O)c3c(Cl)ccc(Cl)c32)cc1`, 11.7%.
For the compound `Cc1cccc2c1N(Cc1ccccc1F)C(=O)C2=O`, the % ACh max response was 24.6%.
To `O=C1C(=O)N(Cc2ccccc2F)c2c(Cl)ccc(Cl)c21` belongs 14.7%; to `O=C1C(=O)N(Cc2ccc(-c3ccc(Cl)nc3)cc2)c2ccccc21`, 47.8% (active).
As for `O=C1C(=O)N(Cc2ccc(C(F)(F)F)cc2)c2ccc(Cl)cc21`, the figure is 67.4% (active); as for `O=C1C(=O)N(Cc2ccccc2Cl)c2ccccc21`, 42% (active); as for `COc1ccccc1-c1ccc(CN2C(=O)C(=O)c3ccccc32)cc1`, 58.1% (active).
`O=C1C(=O)N(Cc2ccc(C(F)(F)F)cc2)c2c(F)cccc21`: the % ACh max response is 71.1% (active).
Take `COc1ccc(CN2C(=O)C(=O)c3cccc(F)c32)cc1`: the % ACh max response is 44.4% (active).
As for `O=C1C(=O)N(Cc2ccc(Br)cc2)c2c(Cl)ccc(Cl)c21`, the figure is 20.7%; as for `Cc1ccccc1CN1C(=O)C(=O)c2c(Cl)ccc(Cl)c21`, 16.4%; as for `O=C1C(=O)N(Cc2c(F)cccc2F)c2ccc(F)cc21`, 31.1%.
For the compound `COc1ccc(CCN2C(=O)C(=O)c3ccccc32)cc1`, the % ACh max response was 51.7% (active).
To `COc1ccc(CN2C(=O)C(=O)c3cc(Cl)ccc32)cc1` belongs 32.6%; to `O=C1C(=O)N(Cc2ccccc2F)c2ccccc21`, 24.5% (active); to `Cc1ccc2c(c1)C(=O)C(=O)N2Cc1ccc(C(F)(F)F)cc1`, 35.5%.
To `O=C1C(=O)N(Cc2ccc(OC(F)(F)F)cc2)c2c(F)cccc21` belongs 57.7% (active); to `O=C1C(=O)N(Cc2ccccc2C(F)(F)F)c2ccc(OC(F)(F)F)cc21`, 56.5% (active).
